From PubChem BioAssay (NCATS)
Inconclusive results are not listed. Active and inactive are the calls of the source. Unless noted, calls follow the shape of the dose curve; as a rule, active = well fitted curve in the direction sought with a large enough effect; inconclusive = small, poorly fitted or top-dose-only effect, or another doubt; inactive = no such curve, though single readings can be large; an effect the other way counts as inactive or inconclusive.

Columns and labels:
[1] = target: Luciferin 4-monooxygenase (Photinus pyralis) (UniProt P08659); assay: Biochemical firefly luciferase enzyme assay for NPC (AID 624030);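 also: purified P. pyralis luciferase at 10 nM with luciferin and ATP substrate; nearly all actives have a fitted effect of over 70% in size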
Luciferin 4-monooxygenase (Photinus pyralis), sequence (P08659 whole entry, looked up): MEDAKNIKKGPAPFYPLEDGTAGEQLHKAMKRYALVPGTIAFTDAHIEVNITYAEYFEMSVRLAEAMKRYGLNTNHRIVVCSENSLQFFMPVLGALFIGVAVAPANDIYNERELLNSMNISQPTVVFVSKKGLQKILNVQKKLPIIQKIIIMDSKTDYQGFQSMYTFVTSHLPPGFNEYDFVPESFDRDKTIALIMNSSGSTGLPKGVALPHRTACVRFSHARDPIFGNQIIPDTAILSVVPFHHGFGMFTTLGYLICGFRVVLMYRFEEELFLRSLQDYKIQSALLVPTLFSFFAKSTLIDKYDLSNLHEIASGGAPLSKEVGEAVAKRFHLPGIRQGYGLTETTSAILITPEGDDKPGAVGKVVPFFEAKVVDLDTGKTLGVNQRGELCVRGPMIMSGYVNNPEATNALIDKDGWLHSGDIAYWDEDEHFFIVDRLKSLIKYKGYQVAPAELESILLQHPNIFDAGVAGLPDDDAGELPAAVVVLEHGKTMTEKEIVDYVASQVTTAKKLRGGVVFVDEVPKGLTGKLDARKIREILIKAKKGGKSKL
How it was run: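 Purified P. pyralis luciferase at 10 nM in 50 mM Tris Acetate (final), luminescence read within 5 minutes of enzyme addition to compounds. Activity normalised to PTC124 versus DMSO; concentration-response curves classed by r2, magnitude and activity.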

[2] = S16 Schwann cell viability assay (CellTiter-Glo assay) (AID 624031);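 also: cellular ATP luminescence as a viability measure; nearly all actives have a fitted effect of over 70% in size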
How it was run: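 Native S16 rat Schwann cells in DMEM/10% FBS without phenol red were incubated overnight, then exposed to compounds for 24 h at 37 °C/5% CO2. Viability was read as ATP luminescence (CellTiter-Glo), normalized to no-cell wells and DMSO (0%).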

[3] = S16 Schwann cell PMP22 intronic element firefly luciferase assay (AID 624032); also: nearly all actives have a fitted effect of over 30% in size
How it was run: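 Rat S16 Schwann cells stably carrying firefly luciferase driven by a PMP22 intronic element, in 10% FBS, treated 24 h at 37 C. ONE-Glo luminescence normalized to PTC124 control and DMSO (0%); curves classed by r2, magnitude and activity.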

[4] = S16 Schwann cell PMP22 intronic element beta-lactamase assay (AID 624044; calls by dose curve; also: nearly all actives have a fitted effect of over 15% in size)
How it was run: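 Rat S16 Schwann cells with beta-Lac driven by a PMP22 intronic element, compound-treated 24 h at 37 °C. LiveBLAzer FRET B/G read: 460 nm normalized to potassium clavulanate vs DMSO; 535 nm FRET as viability; concentration-effect curves classified.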

3D7 = assay: qHTS profiling for inhibitors of Plasmodium falciparum proliferation (AID 504749); also: nearly all actives have a fitted effect of over 60% in size; settings: P. falciparum in erythrocytes, SYBR Green DNA, 72 h; series mostly up to 28.7 µM
How it was run: (§1)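 Readout was DNA-dye fluorescence from lysed cultures, ex 485/em 535 nm. Parasitized red cells had grown 72 h with compound; data scaled between 0.29 uM artemisinin and DMSO wells and corrected using vehicle-only plates.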

7G8 = assay: as above; settings: P. falciparum in erythrocytes, SYBR Green DNA, 72 h; series mostly up to 28.7 µM
How it was run: as §1

C2A = assay: as above; settings: P. falciparum in erythrocytes, SYBR Green DNA, 72 h; series mostly up to 28.7 µM
How it was run: as §1

CP217 = assay: as above; settings: P. falciparum in erythrocytes, SYBR Green DNA, 72 h; series mostly up to 28.7 µM
How it was run: as §1

CP237 = assay: as above; settings: P. falciparum in erythrocytes, SYBR Green DNA, 72 h; series mostly up to 28.7 µM
How it was run: as §1

CP250 = assay: as above; settings: P. falciparum in erythrocytes, SYBR Green DNA, 72 h; series mostly up to 28.7 µM
How it was run: as §1

CP252 = assay: as above; settings: P. falciparum in erythrocytes, SYBR Green DNA, 72 h; series mostly up to 28.7 µM
How it was run: as §1

CP256 = assay: as above; settings: P. falciparum in erythrocytes, SYBR Green DNA, 72 h; series mostly up to 28.7 µM
How it was run: as §1

CP260 = assay: as above; settings: P. falciparum in erythrocytes, SYBR Green DNA, 72 h; series mostly up to 28.7 µM
How it was run: as §1

Dd2 = assay: as above; settings: P. falciparum in erythrocytes, SYBR Green DNA, 72 h; series mostly up to 28.7 µM
How it was run: as §1

ECU = assay: as above; settings: P. falciparum in erythrocytes, SYBR Green DNA, 72 h; series mostly up to 28.7 µM
How it was run: as §1

ICS = assay: as above; settings: P. falciparum in erythrocytes, SYBR Green DNA, 72 h; series mostly up to 28.7 µM
How it was run: as §1

JCK = assay: as above; settings: P. falciparum in erythrocytes, SYBR Green DNA, 72 h; series mostly up to 28.7 µM
How it was run: as §1

N140 = assay: as above; settings: P. falciparum in erythrocytes, SYBR Green DNA, 72 h; series mostly up to 28.7 µM
How it was run: as §1

P93_24 = assay: as above; settings: P. falciparum in erythrocytes, SYBR Green DNA, 72 h; series mostly up to 28.7 µM
How it was run: as §1

SC27B = assay: as above; settings: P. falciparum in erythrocytes, SYBR Green DNA, 72 h; series mostly up to 28.7 µM
How it was run: as §1

Measured: Potency

CC(=O)OC1CC2CCC1(C)C2(C)C (stereo not given)
inactive: all assays above
